# From paper PMC10668032, “Altered binding affinity of SIX1-Q177R correlates with enhanced WNT5A and WNT pathway effector expression in Wilms tumor”
# Whole data set: some 33,000 sequences, median “e-score” near -0.05, cut for the highest 2% near 0.38. The sample as a whole holds a higher share of the highest values than the screen did.
# Target: T1, SIX1-Q177R homeodomain (human, UniProt Q15475 108-198, Q177R)
# T1 sequence: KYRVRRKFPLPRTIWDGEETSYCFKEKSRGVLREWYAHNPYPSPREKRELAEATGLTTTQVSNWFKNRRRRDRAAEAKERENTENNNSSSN
# Experiment: universal protein binding microarray; Universal all-10-mer PBM (8x60K, AMADID 030236), 300 nM GST-tagged protein, Alexa Fluor 488 anti-GST; buffer, salt, pH and temperature not stated (as in Berger); high values mean tight binding
# Settings: protein: ivt; tags: N-terminal GST; dsDNA, one strand shown
# Method in brief: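 Binding of GST-tagged homeodomains is given as 8-mer E-scores from the Universal PBM Analysis Suite. The proteins were produced by in vitro transcription/translation, quantified by anti-GST western blot against a recombinant GST standard curve, and applied in duplicate at 300 nM final concentration to universal 'all 10-mer' protein binding microarrays (8×60K format).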
row,Sequence,binding signal [E-score]
1,CGTGTGCC,0.168 ± 0.0218
2,CCAGGATA,0.2169 ± 0.00146
3,AGTGTACA,0.418 ± 0.0292
4,CACGCGGG,0.241 ± 0.00761
5,TACACACA,0.259 ± 0.0395
6,TAAGTGTA,0.373 ± 0.0287
7,AACCCCGC,0.194 ± 0.0341
8,ACTGACAC,0.4777 ± 0.00257
9,CATACACC,0.4625 ± 0.00144
10,ACCCCGGA,0.299 ± 0.00931
11,GACTCCTA,0.2147 ± 0.000728
12,GTGTGGGA,0.286 ± 0.0336
13,ACTGTGTG,0.177 ± 0.0389
14,CGGAGTCA,0.356 ± 0.0051
15,AAGCGGTG,0.214 ± 0.0624
16,GACGACCC,0.158 ± 0.0499
17,GTTGTACA,0.223 ± 0.0201
18,CACGACTC,0.304 ± 0.00378
19,CTCCCCTA,0.159 ± 0.0508
20,TGTAGACA,0.2571 ± 0.000438
21,GAGGGATC,0.213 ± 0.0344
22,GAGTATAC,0.157 ± 0.0409

row,Sequence,binding signal [E-score]
1,GACCCGCC,0.18 ± 0.0248
2,AGGATCCC,0.155 ± 0.0155
3,ACACACAC,0.315 ± 0.0422
4,CTAGCAAA,0.173 ± 0.0314
5,AGTATCAG,0.266 ± 0.0112
6,CACGGCCC,0.215 ± 0.0365
7,GGGTCGAA,0.182 ± 0.0133
8,GACACTCC,0.43377 ± 0.000417
9,GTGGGACA,0.171 ± 0.0189
10,CTACACAC,0.297 ± 0.0318
11,CCATTACA,0.162 ± 0.00552
12,GGAGTTAA,0.266 ± 0.0274
13,GATGACAC,0.4656 ± 0.00203
14,AAAAGGTG,0.195 ± 0.0717
15,ACACGCTA,0.383 ± 0.0134
16,CCACCCCC,0.209 ± 0.0542
17,AGTGTTCA,0.343 ± 0.0114
18,CACCGGCC,0.251 ± 0.0167
19,AATGACAC,0.464 ± 0.0115
20,GGAACCCC,0.165 ± 0.0247
21,CGCGTACA,0.2538 ± 0.00208
22,AGGGGGTC,0.271 ± 0.0446

row,Sequence,binding signal [E-score]
1,CGCTACAC,0.4023 ± 0.0021
2,AGCACCGC,0.288 ± 0.023
3,CACGACGG,0.182 ± 0.0214
4,AATGATCC,0.17 ± 0.0375
5,TCGGGTAA,0.194 ± 0.00451
6,ACCGACCC,0.192 ± 0.0372
7,ATGAGACA,0.159 ± 0.0072
8,AAGTCGTG,0.169 ± 0.0361
9,CACCGCGA,0.238 ± 0.0133
10,CGCGTGTA,0.43 ± 0.00692
11,ACGGGTGC,0.237 ± 0.00406
12,GCACTACA,0.171 ± 0.00501
13,ACCGACAC,0.425 ± 0.0144
14,CGTGTCCA,0.4 ± 0.0263
15,CGCACTAC,0.152 ± 0.0379
16,CTCCACAC,0.251 ± 0.0305
17,AACGTGTA,0.353 ± 0.0523
18,CACGGGTC,0.253 ± 0.0022
19,AAGCACCG,0.175 ± 0.0203
20,AGGCGTAC,0.221 ± 0.0327
21,AGTTAGGA,0.153 ± 0.019
22,CGATCCAC,0.2384 ± 0.00175

row,Sequence,binding signal [E-score]
1,CTGGTGTA,0.4837 ± 0.00053
2,AGCACACG,0.257 ± 0.015
3,ATAGGTAC,0.166 ± 0.021
4,ACCACTGG,0.153 ± 0.00392
5,GGGTCCAA,0.218 ± 0.025
6,CGGTGCGC,0.221 ± 0.0195
7,ACTCCCCG,0.191 ± 0.00694
8,CTGGTGTC,0.4826 ± 0.00371
9,ACACTCAT,0.388 ± 0.0116
10,GGTGTATA,0.458 ± 0.0157
11,AGGATACC,0.337 ± 0.0124
12,CTTGTACA,0.154 ± 0.0493
13,CCTGGGTA,0.164 ± 0.00425
14,ATGACACC,0.4917 ± 0.00156
15,AGATAGAC,0.154 ± 0.0062
16,CCACCCTA,0.174 ± 0.00684
17,CACCTGAG,0.183 ± 0.0139
18,GGCCACAC,0.233 ± 0.0102
19,ACGGTCTC,0.153 ± 0.00373
20,GAGAATAC,0.194 ± 0.00365
21,AGTGTCCC,0.379 ± 0.0227
